The list is not random: actives were taken first. Their share in the collection is about 3.8%.
HepG2 viability: counter-screen for TGF-b inhibitors: cytotoxicity in HepG2 cells; 410,000 tested, 0.76% active; Potency, µM (top dose mostly 46.1 µM), without a hit: top-dose activity change, negative = cytotoxicity, hits mostly cytotoxic; HepG2 CAGA-GFP viability, ATP luminescence, 18 h
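CellTiter-Glo luminescence gave cytotoxicity after 18 hours at 37 degrees C. The cells were HepG2 CAGA-GFP in 1% FBS DMEM, stimulated with 500 pg/mL TGF-beta after compound addition. %Activity was normalised to no-cell wells (complete cell-killing) and DMSO (no toxicity), and curves were fitted and classified.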
S2 tox: cell viability loss in ATXN counter-screen | S2 cells (HEK-293 line with an ATXN2-luciferase reporter) viability, CellTiter-Fluor protease fluorescence, 24 h | Potency, µM (series often up to 56.7 µM), most hits filed as cytotoxic | 400,000 tested, 0.49% active | AID 651635; note: nearly all actives have a fitted effect of over 40% in size
HT1080-NT tox: kills 2HG-producing HT-1080-NT fibrosarcoma cells | AID 686970 | 360,000 tested, 1.6% active | Potency, µM (top dose mostly 46.1 µM), for inactives: top-dose activity, negative = less viability, actives largely listed as cytotoxic | HT-1080-NT fibrosarcoma viability, CellTiter-Glo ATP luminescence, 48 h;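 note: NT is the 2HG producing partner of a matched IDH1 knockdown line; 0% = DMSO-treated cells and -100% = media-only wells without cells; nearly all actives have a fitted effect of over 55% in size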
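HT-1080-NT; 750 cells/well; 5% FBS RPMI; 48 h compound, 37 degrees C; CellTiter-Glo luminescence; curve fitting and curve-class assignment.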
TGFb inhibitor: inhibitors of TGF-b signaling; HepG2 CAGA-GFP TGF-b/SMAD3 reporter, GFP fluorescence, 18 h; TGF-beta stimulated, 500 pg/mL final; Potency, µM (highest dose often 46.1 µM), without a hit: top-dose activity, negative = inhibition, usual class: inhibitors; 410,000 tested, 1.2% active; AID 588855; note: % is set by controls: 0 for no effect and ±100 for the full control effect; nearly all actives have a fitted effect of over 65% in size
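Inhibition was scored as loss of TGF-beta-induced (500 pg/mL final, 18 hours, 37 degrees C) GFP in HEPG2 cells carrying a CAGA-GFP reporter, in DMEM with 1% FBS. Well GFP was summed per cell; Activity was normalised to unstimulated and stimulated DMSO wells, then concentration-response fitting.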
HT1080 IDH1KD tx: toxicity to HT-1080 IDH1 knockdown cells (counter line). HT-1080 IDH1 knockdown viability, ATP luminescence, 48 h. Potency, µM (highest dose often 46.1 µM), without a hit: top-dose activity, negative = toxicity, most hits filed as cytotoxic. 360,000 tested, 2% active;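 note: 0% = DMSO wells and -100% = cell-free medium wells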
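In this qHTS, HT-1080 cells depleted of IDH1 are exposed for 48 h at 37 °C to compound titrations. Toxicity is scored from CellTiter-Glo luminescence, with DMSO as full viability and medium alone as none.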
ATXN2 expr inh: inhibitors of ATXN2 expression | HEK-293 ATXN2-luciferase reporter, luminescence, 24 h | Potency, µM (doses to about 57 µM), for the others: top-dose activity change, negative = inhibition, usual class: inhibitors | 360,000 tested, 0.72% active | AID 1745845; note: % is set by controls: 0 for no effect and ±100 for the full control effect; nearly all actives have a fitted effect of over 55% in size
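ATXN2-luciferase reporter cells (luciferase flanked by upstream and downstream ATXN2 gene portions) were treated 24 h at 37 °C with compounds at up to 57 uM. SteadyGlo luminescence gave expression; GF-AFC fluorescence gave viability.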
Starred values were filed as active, the others as inactive; i = inactive; ? = inconclusive; . = no result shown. Calls come from the whole dose curve; as a rule, active = well fitted curve in the direction sought with a large enough effect; inconclusive = small, poorly fitted or top-dose-only effect, or another doubt; inactive = no such curve, though single readings can be large; an effect the other way counts as inactive or inconclusive. Potency is the fitted concentration of half-maximal effect.

SMILES	HepG2 viability	S2 tox	HT1080-NT tox	TGFb inhibitor	HT1080 IDH1KD tx	ATXN2 expr inh
O=C(Nc1ccc(Cl)c(C(F)(F)F)c1)C1CCCN(S(=O)(=O)c2cccc3cccnc23)C1 (stereo not given)	-25.3%	.	.	?	.	.
Cc1cccc(C)c1-n1nnnc1C(c1cccc2ccccc12)N1CCC(n2c(=O)[nH]c3ccccc32)CC1 (stereo not given)	-16.3%	i	16.4%	-24.8%	10.3%	11.7%
CN(C)c1ccc(C(=O)c2ccc(N(C)C)cc2)cc1	-22.0%	i	7.08µM*	2.9%	2.51µM*	26.8%
C[C@]12CC[C@H]3C(CCC4(O)CC(O)CC[C@]34C=O)C1=CC[C@H]2c1ccc(=O)oc1 (stereo not given in full)	7.08µM*	?	13µM*	?	5.8µM*	.
CS(=O)(=O)c1ccc(C2=C(CNC(=O)c3ccc([N+](=O)[O-])cc3)[C@H]3CC[C@@H](C2)N3Cc2ccccc2)cc1	-27.3%	i	-11.6%	-2.3%	-10.0%	-2.1%
CC1(C)CSC(=NCc2ccccc2)N1	-32.1%	i	2.1%	8.91µM*	-3.3%	.
COc1ccc(NP(=O)(Oc2ccccc2OC)Oc2ccccc2OC)cc1	0.1%	i	1.5%	-4.5%	-14.1%	.
CN(C)c1ccc(C=C2C(=O)NC(=O)NC2=O)cc1	-5.2%	i	16.8%	-4.8%	6.2%	-28.4%
Cc1occc1C(=O)Nc1cccc(-c2nc(CNC(=O)c3cccc(C#CC(C)(C)O)c3)c(C)o2)c1	.	31.6µM*	.	.	.	.
COc1ccc(NP(=O)(Oc2cccc(C)c2)Oc2cccc(C)c2)cc1OC	-43.4%	i	-9.2%	15.8µM*	1.4%	.
COC(=O)C1=C(C(=O)OC)SC2(S1)C(C(=O)OC)=C(C(=O)OC)Sc1c2ssc1=O	-106.9%	14.1µM*	5.17µM*	?	1.16µM*	17.8µM*
COc1ccc(C2=C(C(C)=O)Sc3nnc(-c4ccc(C)cc4)n3N2C(C)=O)cc1OC	-16.1%	.	.	?	.	.
COc1cc(C2c3cc4c(cc3CC3COC(=O)C32)OCO4)cc(OC)c1OC (stereo not given)	5.0%	?	0.366µM*	?	0.231µM*	-2.9%
CC[C@@H]1[C@@H](C)O[C@@](O)([C@@H](C)[C@H](O)[C@H](C)[C@H]2OC(=O)C=CC=C[C@@H](C)[C@@H]([C@@H](C)[C@@H](O)[C@H](C)[C@@]3(O)C[C@H](O[C@H]4C[C@H](O)[C@H](O)[C@H](C)O4)[C@H](CC)[C@@H](C)O3)OC(=O)C=CC=C[C@@H]2C)C[C@H]1O[C@H]1C[C@H](O)[C@H](O)[C@H](C)O1	.	.	.	.	.	0.968µM*
O=c1[nH]c2ccccc2n1C1CCN(C(c2nnnn2Cc2ccccc2)C2CC2)CC1 (stereo not given)	0.3%	?	?	-40.2%	20.6µM*	?
COc1cc(C2c3cc4c(c(O)c3CC3COC(=O)C32)OCO4)cc(OC)c1OC (stereo not given)	-20.1%	?	0.0052µM*	-59.2%	?	5.4%
COc1cc([C@@H]2c3cc4c(cc3C[C@H]3COC(=O)[C@@H]32)OCO4)cc(OC)c1O	4.2%	.	.	-19.6%	.	.
COc1ccc(OC)c(NP(=O)(Oc2ccc(Cl)cc2)Oc2ccc(Cl)cc2)c1	0.0%	i	1.2%	-17.5%	0.1%	8.4%
CCc1ccc(-c2nc(CN3CCCC(C(=O)NCc4ccc(C)cc4)C3)c(C)o2)cc1 (stereo not given)	-13.9%	i	.	?	.	3.1%
Cc1cccc(C)c1-n1nnnc1C(CCc1ccccc1)N1CCC2(CC1)C(=O)NCN2c1ccccc1 (stereo not given)	-6.6%	?	1.3%	8.2%	2.1%	0.0%
COC1/C=C/C=C(\C)Cc2cc(O)c(Cl)c(c2)N(C)C(=O)CC(OC(=O)C(C)C)C2(C)OC2C(C)C2CC1(O)NC(=O)O2 (stereo not given)	-5.4%	?	0.0092µM*	?	?	?
CC(=O)N1CCN(c2ccc(OC[C@@H]3CO[C@@](Cn4ccnc4)(c4ccc(Cl)cc4Cl)O3)cc2)CC1	-8.8%	.	.	?	.	.
